Reference: PubChem BioAssay (NCI)
Compounds without any hit were thinned out: in the full panel of roughly 83,000, 20% have a hit.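 Plates (96-well) were seeded with cells, treated with compound at one concentration, and incubated for 48 hours before percent growth was determined.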 Unmarked numbers belong to inactive results. Active and inactive are the calls of the source. Rule for the calls: active = growth percent below 10; inactive = the rest.

What was measured:
Experiment in all cases: NCI-60 one-dose screen, 48 h (100 = growth as untreated, 0 = no growth, -100 = all killed)
Conditions in all cases: 10 µM unless noted
HCT-15 colon = test system: HCT-15 colon
HT29 colon = test system: HT29 colon
SNB-75 CNS = test system: SNB-75 CNS
SNB-19 CNS = test system: SNB-19 CNS
U251 CNS = test system: U251 CNS
PC-3 prostate = test system: PC-3 prostate
SK-MEL-5 melanoma = test system: SK-MEL-5 melanoma
UACC-62 melanoma = test system: UACC-62 melanoma
LOX IMVI melanoma = test system: LOX IMVI melanoma
SK-MEL-28 melanoma = test system: SK-MEL-28 melanoma

Row | Compound | growth (HCT-15 colon) | growth (HT29 colon) | growth (SNB-75 CNS) | growth (SNB-19 CNS) | growth (U251 CNS) | growth (PC-3 prostate) | growth (SK-MEL-5 melanoma) | growth (UACC-62 melanoma) | growth (LOX IMVI melanoma) | growth (SK-MEL-28 melanoma)
1 | CN(C)CCCC1(c2ccc(F)cc2)OCc2cc(-c3cncc4ccccc34)ccc21 (stereo not given) | 38.3% | 13.5% | 41.6% | 54% | 3.14% (active) | 44.9% | -88.8% (active) | 11.5% | 19.3% | -65% (active)
2 | Cn1cccc1C(=O)C1C(c2cccc([N+](=O)[O-])c2)C2C3CCCCC3CN2C12C(=O)Nc1ccc(Cl)cc12 (stereo not given) | 41.7% | 41.9% | 37.4% | 53.2% | 53.8% | 35.2% | 64.5% | 60.1% | 37.3% | 83.2%
3 | COc1ccc2c(O)c(/C=C3\N=Nc4ncccc43)oc2c1C[C@H]1CCNC[C@H]1F | 7.66% (active) | 5.05% (active) | -61.2% (active) | 10.4% | -51% (active) | -5.49% (active) | -30.1% (active) | -15.4% (active) | -11% (active) | 8.22% (active)
4 | O=C1/C(=C\c2cn(-c3ccccc3)nc2-c2ccc(-c3cccs3)cc2)CCc2ccccc21 | 37.8% | 29.5% | 45.8% | 61% | 66.2% | 78.1% | 66% | 47.7% | 56.9% | 68.8%
5 | CC(=O)[C@@H]1CCC=C2CC[C@]3(C)[C@@H](CC[C@@H]4[C@@]5(C)CCCNC(C)(C)[C@@H]5CC[C@]43C)[C@H]21 | -89% (active) | -83.7% (active) | 23.5% | -77.2% (active) | -98.8% (active) | -21.4% (active) | 64.2% | -79% (active) | -99.5% (active) | -42.3% (active)
6 | c1cnc2[nH]cc(-c3csc(-c4cn(CCCN5CCOCC5)c5ccccc45)n3)c2c1 | 14% | 7.69% (active) | 20.1% | 56.8% | 32.9% | 19.6% | 38% | 65.5% | 30.6% | 65.3%
7 | CC1Cc2c(Cl)ncnc2N(C)c2ccc(F)cc21 (stereo not given) | 106% | 90.6% | 59.8% | 104% | 89.7% | 87.5% | 76.9% | 99.6% | 92.3% | 86.5%
8 | O=C(NNC(=O)c1ccc(-n2cc(-c3ccccc3)nn2)cc1)Nc1ccccc1 | 103% | 118% | 97.2% | 90.1% | 96.5% | 99.8% | 100% | 97.9% | 97.1% | 109%
9 | COc1ccc(-c2nc(/C=C3\SC(=NCc4ccccc4)NC3=O)c3ccccn23)cc1 | 0.0387% (active) | -70.4% (active) | -46.8% (active) | 16% | -43.6% (active) | 13.7% | -78.4% (active) | -49.7% (active) | -76.4% (active) | -43.9% (active)
10 | O=Nc1c(-c2c(O)[nH]c3ncccc23)[nH]c2ccccc12 | 33.9% | 102% | 31.2% | 96.4% | 67.3% | 67.7% | 72.3% | 56.7% | 44.5% | 75.3%
11 | CC(C)c1ccc(COCc2cc(CN3CCCC3)c(O)c3ncccc23)cc1 | -35.5% (active) | 30.5% | 25.9% | 17.3% | -13.2% (active) | 11.6% | 4.48% (active) | -9.84% (active) | -33% (active) | 27.3%
12 | COc1cc(-c2nc(SCC(C)C)nc(Nc3cccc4ccccc34)c2C#N)cc(OC)c1OC | 74.3% | 89.9% | 94.3% | 106% | 59.1% | 57.1% | 95.5% | 86.5% | 103% | 110%
13 | COc1ccc(OC)c(-c2c(C#N)c(-c3cccs3)nc3c2c(-c2ccccc2)nn3-c2ccccc2)c1 | 104% | 97.4% | 89% | 96.6% | 100% | 93.5% | 102% | 90.2% | 104% | 107%
14 | O=C(CCC(=O)N/N=C/c1ccccc1O)N/N=C/c1ccccc1O | 22.5% | 84.1% | 78.6% | 57.9% | 26% | 31.1% | 36.3% | 24.9% | 21% | 45.2%
15 | COC(=O)CNC(=O)[C@H](Cc1ccccc1)NCc1ccncc1 | 101% | 86.6% | 92.4% | 97.7% | 92.3% | 87.2% | 101% | 99.3% | 103% | 114%
16 | Brc1ccc(-n2cc(-c3nn[nH]n3)c(-c3cccs3)n2)cc1 | 95.3% | 113% | 92.5% | 90.9% | 93% | 98.9% | 101% | 92.7% | 101% | 103%
17 | C#CCOc1ccc2ncnc(Nc3ccc(NC(=O)CCl)cc3)c2c1 | -32.4% (active) | -60% (active) | 42% | -22.2% (active) | -83.7% (active) | 6.66% (active) | -90.6% (active) | -10.1% (active) | -80.1% (active) | 36.2%
18 | C/C(=N\NC(=O)c1ccccc1O)c1cccc(/C(C)=N/NC(=O)c2ccccc2O)n1 | 42.4% | 41.2% | 74.9% | 20% | 20% | 48% | 38% | 52% | 35.8% | 52.2%
19 | Cc1ccc(Sc2nnc(/N=C3\C(=O)Nc4ccccc43)s2)cc1 | 105% | 111% | 87.5% | 101% | 97.4% | 99.7% | 107% | 103% | 97.8% | 105%
20 | N#CC1=C(c2ccc(Cl)cc2)Nc2c(c(-c3ccc(Cl)cc3)nn2-c2ccccc2)C12C(=O)Nc1ccc(Cl)cc12 (stereo not given) | 18.4% | 32.4% | 19% | 24.4% | 25.3% | 21.5% | 78.7% | 54.6% | 41.5% | 79.6%
21 | Cn1cc(-c2csc(-c3ccc(Cl)cc3)n2)c2cccnc21 | -31.9% [100 µM] (active) | -70.3% [100 µM] (active) | -82.5% [100 µM] (active) | -41.8% [100 µM] (active) | 4.92% [100 µM] (active) | -16.7% [100 µM] (active) | -86.9% [100 µM] (active) | -38.5% [100 µM] (active) | 1.66% [100 µM] (active) | -63.9% [100 µM] (active)
22 | O=C(Nn1c2c(sc1=Nc1ccccc1)C(=O)c1ccccc1C2=O)c1cc2ccc1CCc1ccc(cc1)CC2 | 51.3% | 91.8% | 36.3% | 60.7% | 82.6% | 66.3% | 39.7% | 70.8% | 62.2% | 92.4%
23 | O=C(N/N=C/c1ccc(F)cc1)c1ccc(C(F)(F)F)nc1Nc1cccc(C(F)(F)F)c1 | 0.43% (active) | 1.2% (active) | 0.243% (active) | 18.4% | -41% (active) | -1.21% (active) | -30.6% (active) | -6.64% (active) | -23.7% (active) | 12.7%
24 | O=C1/C(=C/c2ccc(F)cc2)COc2ccc(O)c(O)c21 | -27.7% (active) | 13.5% | 26.9% | 33.4% | 1.66% (active) | -0.716% (active) | 56.3% | 7.26% (active) | -85.2% (active) | 44.1%
25 | CCCCCCCCCCCCCCCCCCOc1ccccc1CC(=O)OCC[N+]1(C)CCCC1 | 68.1% | 12.4% | 7.26% (active) | 31.1% | 7.62% (active) | 21.8% | 1.15% (active) | 23.3% | -94.4% (active) | 49.7%
26 | COC(=O)c1c2c(c[n+]([O-])c1C)C(=O)C(NCc1ccccc1)=CC2=O | -60.1% (active) | -0.488% (active) | -97.9% (active) | -23.8% (active) | -57.4% (active) | -11.1% (active) | -97% (active) | -78.5% (active) | -30.1% (active) | -29.3% (active)
27 | O=C1/C(=C/c2ccc(Cl)c(Cl)c2)CN(C(=O)C(Cl)Cl)C/C1=C\c1ccc(Cl)c(Cl)c1 | -62.1% (active) | -4.7% (active) | -70.7% (active) | -93.7% (active) | -92.4% (active) | -45.6% (active) | -79.4% (active) | -46.9% (active) | -91.7% (active) | -64.4% (active)
